Assay results reported in PubChem BioAssay (EPA / NIEHS).
Results filed as inconclusive are left out. The source made the active and inactive calls. How the source made its calls, unless noted: active means hit-call score of the fitted dose curve at least 0.9, where 1 is the maximum; inconclusive means response in the unintended direction; inactive means score below 0.9.

Legend:
[1] = target: Cellular tumor antigen p53 (Homo sapiens) (UniProt P04637); assay: TOX21_p53_BLA_p2_ratio: Tox21 HCT-116 p53 Agonism Beta-lactamase Assay, Ratio, Phase 2 (AID 2283592)
How it was run: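 Gain-of-signal p53 agonism was scored from the beta-lactamase FRET ratio (460/530 nm, 405 nm excitation) in HCT116 cells treated 16 h at 37C, 5% CO2, with DMSO serving as negative control and baseline.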

[2] = TOX21_p53_BLA_p3_viability: Viability Assessment in the Tox21 HCT-116 p53 Agonism Beta-lactamase Assay, Phase 3 (AID 2283593);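 further: cells exposed to compound for 16 h before reading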
How it was run: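 HCT116 cells, 4000/well, dosed 5 h after plating by pin transfer (217-fold dilution from DMSO stock) and incubated 16 h at 37C, 5% CO2. Viability read as ATP luminescence with CellTiter-Glo after 30 min at room temperature.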

[3] = target: Cellular tumor antigen p53 (Homo sapiens) (UniProt P04637); assay: TOX21_p53_BLA_p3_ratio: Tox21 HCT-116 p53 Agonism Beta-lactamase Assay, Ratio, Phase 3 (AID 2283596)
How it was run: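 HCT116 p53-bla cells (4000/well) given compound in DMSO (217-fold dilution) after 5 h, incubated 16 h at 37C. CCF4-AM substrate 2 h at room temperature; 460/530 nm emission ratio, gain fitted against DMSO.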

[4] = TOX21_p53_BLA_p4_viability: Viability Assessment in the Tox21 HCT-116 p53 Agonism Beta-lactamase Assay, Phase 4 (AID 2283597);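 further: hits lower the luminescence signal meaning cytotoxicity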
How it was run: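 Following a 16 h exposure at 37C, the treated HCT116 wells were first read for the FRET ratio. They were then lysed with CellTiter-Glo, and ATP luminescence was recorded after 30 min at room temperature.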

[5] = target: Cellular tumor antigen p53 (Homo sapiens) (UniProt P04637); assay: TOX21_p53_BLA_p5_ratio: Tox21 HCT-116 p53 Agonism Beta-lactamase Assay, Ratio, Phase 5 (AID 2283599)
How it was run: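 HCT-116 p53-bla cells (4000/well) plated 5 h, dosed with compound (217-fold DMSO dilution) for 16 h at 37 C; CCF4-AM substrate 2 h at room temperature. Activity is the 460/530 nm emission ratio (405 nm excitation), fitted in gain-of-signal direction versus DMSO.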

[6] = TOX21_p53_BLA_p5_viability: Viability Assessment in the Tox21 HCT-116 p53 Agonism Beta-lactamase Assay, Phase 5 (AID 2283600)
How it was run: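 After the 460/530 nm beta-lactamase measurement, the wells received an ATP-detection luciferase reagent; signal was read 30 min later at RT. Compound treatment lasted 16 h on cells pre-incubated 5 h post-seeding.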

[7] = target: Cellular tumor antigen p53 (Homo sapiens) (UniProt P04637); assay: TOX21_p53_BLA_p4_ratio: Tox21 HCT-116 p53 Agonism Beta-lactamase Assay, Ratio, Phase 4 (AID 2283601)
How it was run: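 HCT-116 p53 beta-lactamase reporter cells (4000/well) preincubated 5 h, then compound (217-fold dilution of DMSO stock) for 16 h at 37C. CCF4-AM substrate added 2 h at room temperature; 460/530 nm emission ratio fitted upward versus DMSO.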

[8] = tested on: Thyroperoxidase (TPO), gene 54314; assay: CCTE_Simmons_AUR_rTPO: CCTE's Amplex UltraRed Assay for Thyroperoxidase (TPO) Inhibition, Simmons Lab (AID 2283662)
How it was run: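 Rat thyroid microsomal TPO + 25 uM AUR in 200 mM K phosphate; cpd 5 nM–87.5 uM [final], 8 conc, 0.5% DMSO; 300 uM H2O2 starts rxn; 37C dark 30 min; endpoint FI 544/590 nm; n=3.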

[9] = target: Luciferin 4-monooxygenase (Photinus pyralis) (UniProt P08659); assay: CCTE_Simmons_QuantiLum_inhib_2: CCTE's Firefly Luciferase Inhibition Assay, Simmons Lab (AID 2283767)
How it was run: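 Recombinant firefly luciferase (5 ng/well, 200 mM potassium phosphate with 1 mg/ml BSA) was exposed to 8 concentrations from 5 nM to 87.5 uM (final, 0.5% DMSO) for 30 min at 37C in the dark. Loss of luminescence versus DMSO was read after injecting D-luciferin/ATP-analogue reagent.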

[10] = target: Nucleoli Translocation, AR (gene 367) (UniProt P10275); assay: UPITT_HCI_U2OS_AR_TIF2_Nucleoli_Antagonist: University of Pittsburgh U2OS Androgen Receptor-Transcriptional Intermediary Factor 2 (AR-TIF2) Antagonism High Content Imaging Assay for Nucleoli Translocation (AID 2283997)
How it was run: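 U2OS cells co-expressing red-fluorescent-tagged human AR and green-fluorescent-tagged TIF2, imaged by high-content microscopy for nucleolar red fluorescence. Antagonist mode against DHT; primary screen at 20 uM final (0.2% DMSO).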

[11] = target: Nucleoli Translocation, AR (gene 367) (UniProt P10275); assay: UPITT_HCI_U2OS_AR_TIF2_Nucleoli_Agonist: University of Pittsburgh U2OS Androgen Receptor-Transcriptional Intermediary Factor 2 (AR-TIF2) Agonism High Content Imaging Assay for Nucleoli Translocation (AID 2283998)
How it was run: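 Nucleolar translocation of AR-RFP, with TIF2-GFP coexpressed in human osteosarcoma U2OS, imaged by high-content fluorescence. Compounds tested singly at 20 uM final, confirmed in triplicate, then titrated 0.195–50 uM final; gain-of-signal relative to DMSO.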

[12] = target: Ratio of Nucleoli Translocation and Cytoplasm, AR (gene 367) (UniProt P10275); assay: UPITT_HCI_U2OS_AR_TIF2_Nucleoli_Cytoplasm_Ratio_Antagonist: University of Pittsburgh U2OS Androgen Receptor-Transcriptional Intermediary Factor 2 (AR-TIF2) Antagonism High Content Imaging Assay for Ratio of Nucleoli Translocation and Cytoplasm (AID 2283999);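 further: antagonists lower the DHT-driven ratio of nucleolar to cytoplasmic red signal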
How it was run: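 U2OS cells expressing RFP-tagged human AR and GFP-tagged TIF2; compounds tested at 20 uM final (0.2% DMSO) in primary screen, 0.195–50 uM (0.5% DMSO) for concentration response. Readout: nucleolar-to-cytoplasmic red fluorescence ratio by high-content imaging, fitted relative to DHT.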

[13] = target: Ratio of Nucleoli Translocation and Cytoplasm, AR (gene 367) (UniProt P10275); assay: UPITT_HCI_U2OS_AR_TIF2_Nucleoli_Cytoplasm_Ratio_Agonist: University of Pittsburgh U2OS Androgen Receptor-Transcriptional Intermediary Factor 2 (AR-TIF2) Agonism High Content Imaging Assay for Ratio of Nucleoli Translocation and Cytoplasm (AID 2284000);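 further: hits raise the red nucleolar to cytoplasm ratio above vehicle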
How it was run: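 U2OS cells expressing RFP-tagged human AR and GFP-tagged TIF2; high-content imaging ratio of nucleolar to cytoplasmic red fluorescence, fitted as gain of signal vs DMSO. Single point at 20 uM final (0.2% DMSO); concentration-response 0.195-50 uM final (0.5% DMSO).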

[14] = CCTE_Shafer_MEA_dev_firing_rate_mean: CCTE's Neural Network Formation Assay for Mean Firing Rate, Shafer Lab (AID 2284031; active means hit-call score of the fitted dose curve at least 0.9, where 1 is the maximum; inactive means score below 0.9)
How it was run: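 Primary rat cortical neurons on 48-well, 16-electrode MEAs (PEI-coated, laminin at plating), exposed from day 0 with compound renewed at DIV 5 and 9. Spikes recorded DIV 5, 7, 9, 12; well-mean firing rate collapsed to trapezoidal AUC, loss-of-signal vs DMSO.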

[15] = CCTE_Shafer_MEA_dev_per_burst_spike_percent: CCTE's Neural Network Formation Assay for Percent of Spikes in a Burst, Shafer Lab (AID 2284032; active means hit-call score of the fitted dose curve at least 0.9, where 1 is the maximum; inactive means score below 0.9)
How it was run: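 Rat primary cortical neurons on 16-electrode MEA wells, dosed from plating day 0 for 12 days with renewal on DIV 5 and 9; spikes-in-bursts percentage averaged over bursting electrodes, collapsed as AUC across days 5, 7, 9, 12; loss direction versus DMSO.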

[16] = CCTE_Shafer_MEA_dev_active_electrodes_number: CCTE's Neural Network Formation Assay for Number of Active Electrodes, Shafer Lab (AID 2284040)
How it was run: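 Rat cortical primary cultures, 1.5 x 10^5 cells/well, PEI-coated MEA, laminin drop. Continuous exposure DIV 0–12; full media/compound change DIV 5, 9. Readout: electrodes with mean firing ≥5 spikes/min; AUC across days; loss vs DMSO.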

Measured: AC50

Sequence of Cellular tumor antigen p53 (Homo sapiens) (P04637 whole entry, looked up): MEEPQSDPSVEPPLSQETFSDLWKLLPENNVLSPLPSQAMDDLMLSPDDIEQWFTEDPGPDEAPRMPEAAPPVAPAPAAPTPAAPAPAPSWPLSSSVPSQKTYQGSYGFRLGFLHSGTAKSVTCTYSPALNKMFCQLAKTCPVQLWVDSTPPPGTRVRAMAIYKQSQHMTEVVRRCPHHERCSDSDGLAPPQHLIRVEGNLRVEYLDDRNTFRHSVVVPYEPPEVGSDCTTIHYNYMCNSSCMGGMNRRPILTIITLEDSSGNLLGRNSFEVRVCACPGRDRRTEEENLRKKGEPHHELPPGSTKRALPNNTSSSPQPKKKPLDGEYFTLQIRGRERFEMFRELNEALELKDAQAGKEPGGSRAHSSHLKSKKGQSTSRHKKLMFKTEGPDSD
Sequence of Ratio of Nucleoli Translocation and Cytoplasm, AR (gene 367) (P10275 whole entry, looked up): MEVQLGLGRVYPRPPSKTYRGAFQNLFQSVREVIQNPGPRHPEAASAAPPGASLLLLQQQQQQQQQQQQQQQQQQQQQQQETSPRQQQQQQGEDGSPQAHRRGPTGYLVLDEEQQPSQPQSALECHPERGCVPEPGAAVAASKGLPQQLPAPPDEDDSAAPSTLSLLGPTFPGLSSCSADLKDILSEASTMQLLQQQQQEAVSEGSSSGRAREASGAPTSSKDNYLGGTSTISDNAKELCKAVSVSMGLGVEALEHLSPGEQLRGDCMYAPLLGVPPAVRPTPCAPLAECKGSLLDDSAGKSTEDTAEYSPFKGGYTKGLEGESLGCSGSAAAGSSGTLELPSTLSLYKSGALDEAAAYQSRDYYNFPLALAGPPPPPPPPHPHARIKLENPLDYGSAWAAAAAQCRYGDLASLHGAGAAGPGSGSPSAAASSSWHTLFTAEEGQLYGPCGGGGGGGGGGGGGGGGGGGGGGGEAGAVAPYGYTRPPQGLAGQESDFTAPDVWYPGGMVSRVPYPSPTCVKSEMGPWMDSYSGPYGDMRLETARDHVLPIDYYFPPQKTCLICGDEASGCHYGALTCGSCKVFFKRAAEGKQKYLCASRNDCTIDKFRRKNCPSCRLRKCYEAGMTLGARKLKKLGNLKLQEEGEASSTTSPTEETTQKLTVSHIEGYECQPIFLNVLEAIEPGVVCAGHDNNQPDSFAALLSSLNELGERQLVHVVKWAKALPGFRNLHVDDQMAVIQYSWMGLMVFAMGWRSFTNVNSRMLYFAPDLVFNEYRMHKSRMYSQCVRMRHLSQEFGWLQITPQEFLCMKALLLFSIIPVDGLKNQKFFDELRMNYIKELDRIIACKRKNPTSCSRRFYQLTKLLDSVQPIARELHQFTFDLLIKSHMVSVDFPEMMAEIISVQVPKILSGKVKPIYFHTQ
Sequence of Nucleoli Translocation, AR (gene 367) (P10275 whole entry, looked up): as above
Sequence of Luciferin 4-monooxygenase (Photinus pyralis) (P08659 whole entry, looked up): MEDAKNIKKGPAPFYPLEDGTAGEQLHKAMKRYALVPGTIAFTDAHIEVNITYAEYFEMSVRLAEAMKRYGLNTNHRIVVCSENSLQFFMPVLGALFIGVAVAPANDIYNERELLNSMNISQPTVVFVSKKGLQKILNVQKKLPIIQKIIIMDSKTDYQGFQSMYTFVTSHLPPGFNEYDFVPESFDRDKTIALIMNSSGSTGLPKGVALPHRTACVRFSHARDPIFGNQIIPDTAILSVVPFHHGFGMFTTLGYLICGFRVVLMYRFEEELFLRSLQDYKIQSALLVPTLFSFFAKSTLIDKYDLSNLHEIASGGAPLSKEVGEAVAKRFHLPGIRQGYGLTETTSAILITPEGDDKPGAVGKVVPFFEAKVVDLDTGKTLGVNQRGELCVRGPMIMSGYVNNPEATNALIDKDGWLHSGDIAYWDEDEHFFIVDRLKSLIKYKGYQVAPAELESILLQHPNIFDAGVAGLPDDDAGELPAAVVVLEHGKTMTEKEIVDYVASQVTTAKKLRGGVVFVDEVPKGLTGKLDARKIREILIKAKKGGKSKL

c1ccc2cc3c(cc2c1)-c1cccc2cccc-3c12
active: [1] 3.24 µM | [3] 11 µM | [5] 4.58 µM | [7] 1.98 µM | [10] 1.19 µM
inactive: all other assays above
